Source: PubChem BioAssay
Rows were chosen to be rich in hits. Some 5.4% of all compounds tested hit in one or more screens of this group.
CtBP-E1A blk = qHTS Assay for Inhibitors of the CtBP/E1A Interaction; CtBP / adenovirus E1A interaction (AlphaScreen); AlphaScreen GST-E1A/His-CtBP binding, 1536-well; active compounds read low; activity change, % (test concentration not listed); hit rate 0.49% among 340,000; AID 651724, 2012; in the data active = activity change below about -65%; inconclusive = mostly about -30% to -63%
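Protein mix (5X: 125 nM each GST-E1A, His-CtBP) was incubated with pinned compound 2 h at 37 deg C in dark, in 50 mM Tris pH 8.0 buffer with 300 mM NaCl. Glutathione donor and nickel acceptor beads followed; AlphaScreen signal read after 1 h.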
Six1-Eya2 inh = qHTS Assay for Inhibitors of the Six1/Eya2 Interaction; Homeobox protein SIX1 (Homo sapiens) + Protein phosphatase EYA2 (Homo sapiens), …; AlphaScreen GST-Six1/His-Eya2 binding, biochemical; active compounds read low; activity change, % (test concentration not listed); hit rate 0.56% among 360,000; in the data active = activity change below about -65%; inconclusive = mostly about -30% to -63%
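AlphaScreen luminescence read after one hour at 37 °C in darkness. Pin-transferred compounds met GST-Six1 and His-Eya2 protein (5X stock 250 nM/500 nM) plus glutathione donor and Ni-chelate acceptor beads (5X, 50 ug/mL).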
RORgamma inh = qHTS for inhibitors of ROR gamma transcriptional activity; Nuclear receptor ROR-gamma (Mus musculus), P51450; Drosophila S2 Gal4-RORgamma UAS-luciferase reporter, 20 h; Potency, µM (titrated, usually from 53.6 µM), usual class: inhibitors; hit rate 5.4% among 310,000; AID 2551, 2010; note: nearly all actives have a fitted effect of over 60% in size
Target sequence (P51450 whole entry, looked up, the tested form may be a part): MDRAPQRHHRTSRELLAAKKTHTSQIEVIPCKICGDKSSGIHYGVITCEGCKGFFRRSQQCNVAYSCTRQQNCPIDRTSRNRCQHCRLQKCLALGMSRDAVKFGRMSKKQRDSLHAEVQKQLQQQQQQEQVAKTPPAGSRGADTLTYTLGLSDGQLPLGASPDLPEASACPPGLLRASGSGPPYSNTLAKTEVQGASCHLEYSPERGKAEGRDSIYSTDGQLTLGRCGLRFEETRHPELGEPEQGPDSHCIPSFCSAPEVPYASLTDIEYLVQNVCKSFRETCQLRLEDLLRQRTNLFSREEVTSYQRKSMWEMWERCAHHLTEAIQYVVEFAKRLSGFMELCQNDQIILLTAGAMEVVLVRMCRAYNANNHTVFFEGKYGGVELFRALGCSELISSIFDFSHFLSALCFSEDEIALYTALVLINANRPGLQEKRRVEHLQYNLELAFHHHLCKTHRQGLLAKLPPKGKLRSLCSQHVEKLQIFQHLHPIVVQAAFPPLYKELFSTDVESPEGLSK
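Read-out: Photinus luciferase luminescence; inhibitors lower reporter signal. Insect Schneider cells with Gal4-ROR gamma fusion under metallothionein promoter, UAS reporter; 700 uM final copper sulfate induction, 20 hr, ambient temperature.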
Gal4-VP16 FLuc = VP16 counterscreen qHTS for inhibitors of ROR gamma transcriptional activity | Potency, µM (top dose mostly 53.6 µM), actives largely listed as inhibitors | Drosophila S2 Gal4-VP16 UAS-luciferase, luminescence, 20 h | hit rate 3.5% among 310,000;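 note: Gal4-VP16 expression switched on by copper sulfate through the metallothionein promoter; nearly all actives have a fitted effect of over 50% in size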
p53 reactivator = qHTS assay for re-activators of p53 using a Luc reporter | H1299 p53-A138V BP100-luciferase reporter, luminescence, 24 h | Potency, µM (top dose mostly 92.2 µM), actives largely listed as activators | hit rate 0.063% among 320,000; note: nearly all actives have a fitted effect of over 45% in size
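H1299 (p53-null), stable ts p53-A138V + BP100-Luc; 1000 cells/well, Opti-MEM/10% FBS; cpd 4 pt, 1:5; 24 h, 37 deg C, 5% CO2; detection reagent 10 min RT; luminescence.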
Numbers stand for hits; 0 = inactive; ? = inconclusive; - = no result shown; [ ] = another dose, or the depositor's remark. Unless noted, calls come from the whole dose curve; as a rule, active = well fitted curve in the direction sought with a large enough effect; inconclusive = small, poorly fitted or top-dose-only effect, or another doubt; inactive = no such curve, though single readings can be large; an effect the other way counts as inactive or inconclusive.

SMILES	CtBP-E1A blk	Six1-Eya2 inh	RORgamma inh	Gal4-VP16 FLuc	p53 reactivator
N#Cc1cnc(SCCc2ccccc2)nc1N	0	0	0[0.365 µM]	-	?
CC(=O)NC(c1ccccc1)c1nc(-c2cccs2)cs1 (configuration not stated)	0	0	-	-	-
CCC1c2ccccc2C(=O)C1C(N)=O (configuration not stated)	0	0	-	-	-
CCOc1ccc(N=Cc2ccccc2O)cc1	0	0	-	-	-
CN1C(=O)/C(=C/c2ccccc2OCc2cccc(F)c2)NC1=S	0	0	4µM	3.2µM	0
CC(C)N(Cc1nc(COc2ccccc2)no1)Cc1nccn1C	-	0	?	0	0
Cc1nnc(NC(=O)c2ccc(S(=O)(=O)N3CCCCC3C)cc2)o1 (configuration not stated)	0	0	1.1µM	1.1µM	0
CC(=O)N1CC2(CC(c3ccccc3F)=NO2)CN1c1ccc(Cl)cc1 (configuration not stated)	0	0	-	-	-
COC(=O)c1ccc(=O)c2nc3/c(=C/O)c(O)cc(=O)c3[nH]c12	-94	-89	0	0	0
Cc1sc2nc(CN3CCOCC3)nc(Cl)c2c1C	0	0	?	0	0
O=C(COc1cccc2cccnc12)NNC(=S)Nc1ccccc1	-	-	0.89µM	0	0
O=C(NC(=S)Nc1ccc(N2CCOCC2)cc1)c1cncc(Br)c1	0	0	5µM	8.9µM	0
Cc1ccc(C(=O)Nc2ccccc2C(=O)Nc2ccccn2)cc1Cl	0	0	?	15.8µM	?
Cc1cc(Cl)ccc1NC(=S)NCc1ccc(S(N)(=O)=O)cc1	0	0	0	0	0
O=C(c1ccncc1)N1CCC2(CC1)CN(C(c1ccccc1)c1ccccc1)C2	-	-	0	0	-
O=C1C=C(NC2=CC3OC(c4ccccc4)OCC3OC2=O)CCC1 (configuration not stated)	0	0	10µM	10µM	0
N=C1/C(=C\c2coc3ccc(O)cc3c2=O)C(=O)N=C2SC=CN12	-90	-80	0	0	0
COc1ccc(C(=O)N/N=C/c2c(C)[nH]c(=O)[nH]c2=O)cc1	-86	?	0	0	0
Cc1c(Nc2cc(N3CCOCC3)c3nonc3c2[N+](=O)[O-])c(=O)n(-c2ccccc2)n1C	-	-	0	0	0
Cc1ccc(/C=N/NC(=S)NC(C)C)o1	0	0	1.4µM	2.8µM	0
O=C(c1nnsc1S(=O)(=O)c1ccc(Cl)cc1)N1CCOCC1	0	0	2.8µM	10µM	0
COc1cc(/C=N/NC(=O)c2ccncc2)ccc1OC(=O)c1cccc(Br)c1	0	0	0	0	0
Cc1cccc(/C=N/n2c(COc3ccccc3)n[nH]c2=S)c1	-	0	7.1µM	?	0
Oc1ccc(Br)cc1C=Nc1ccc(Cl)cc1	0	0	0	0	0
O=C(CNC(=S)NC(=O)c1cccs1)c1ccccc1	0	0	8.91µM	?	?
SMILES	CtBP-E1A blk	Six1-Eya2 inh	RORgamma inh	Gal4-VP16 FLuc	p53 reactivator
Cc1nc(Nc2nc3ccccc3o2)nc2c1CCC2	0	0	2.82µM	6.31µM	0
Oc1ccccc1/C=N/NC(=S)NC1CC2CCC1C2 (configuration not stated)	-84.4	-85.0	6.31µM	10µM	0
S=C(NNc1nc(Nc2ccccc2)nc(N2CCCCC2)n1)NC1CCCCC1	0	0	4.47µM	12.6µM	0
O=C1C(Cl)=C(NCCc2ccccc2)C(=O)c2ccccc21	-79	-76	-	-	-
O=C(/C=C/Sc1ccccc1)c1ccc(Cl)cc1	0	0	?	14.1µM	?
CC(C)(C)c1ccc(C(=O)NNC(=O)c2cccc(Br)c2)cc1	0	0	?	?	0
O=[N+]([O-])c1ccc(NCc2ccccc2N2CCC(CO)CC2)nc1	-	0	0	0	0
COc1cccc(Nc2ncc3nc(C)c(=O)n(C)c3n2)c1	-	-	0	0	-
CCSc1nnc(CNC(=O)C23CC4CC(CC(C4)C2)C3)n1C1CCCCC1	0	0	?	0	0
COc1ccc(C(NC(C)=O)c2cc(Cl)c3cccnc3c2O)cc1OC (configuration not stated)	?	?	4µM	0	0
COc1ccccc1NC(=O)c1c(C)nc2ccccc2c1C(=O)O	0	0	0	0	0
S=C1NCN(Cc2ccccc2)CN1C1CCCCC1	0	0	0.79µM	4µM	0
Cc1cc(NC(=O)CN2C(=O)/C(=C/c3ccc(C(C)C)cc3)SC2=S)no1	0	0	-	-	-
Clc1ccccc1C=NNc1ccccn1	0	0	-	-	-
NC(=S)Cc1nc(-c2ccc(Cl)cc2)cs1	0	0	5µM	?	0
CCOCCCn1c(=S)[nH]c2cc3c(cc2c1=O)OCO3	0	0	2.5µM	2.5µM	0
O[C@@H]1CCN2Cc3ccccc3N=C12	-	-	0	0	-
O=C(O)c1ccc(OCc2ccc(C(=O)O)o2)cc1	0	0	0	0	0
CN=c1scc(-c2ccc([N+](=O)[O-])cc2)n1/N=C/c1ccco1	0	0	0	0	0
COC(=O)C1=C(C)N(Cc2ccccc2)C(=S)N[C@H]1CCc1ccccc1	-	-	4.5µM	?	-
C/C(=N\Nc1ccccn1)c1ccc2c(c1)OCO2	0	0	?	?	0
C/C(=N\NC(=O)C(c1ccccc1)c1ccccc1)c1ccc(O)cc1	-	0	0	0	?
CC/C(=N\NC(=S)NC(C)C)c1ccc(OC)c(OC)c1	?	0	4.5µM	10µM	0
C/C(=N\NC(=O)c1ccc(Br)cc1)c1cccc(NC(=O)c2cccnc2)c1	0	0	18µM	0[10 µM]	0
CCOc1ccc(NC(=O)c2ccco2)cc1	0	0	0[0.365 µM]	-	0
O=C(NCCCO)/C(=C\c1ccco1)NC(=O)c1ccco1	-	0	0	0	0
CC(C)C(=O)Nc1cc2c3c(c1)CCN3C(=O)CC2	-	0	0	0	0
OC(c1cc(F)cc(Cl)c1)c1ncc(-c2ccc(Cl)cc2)[nH]1 (configuration not stated)	0	0	-	-	-
O=C(Nc1nc2c(s1)CCCC2)c1ccc(Br)s1	0	0	11µM	?	?
Cc1cc(/C=N/Nc2ccc([N+](=O)[O-])cn2)c(C)n1-c1ccc(C(=O)O)cc1	0	?	0	0	0
